This is a sample that favours compounds with a hit; in the whole collection about 3.5% have one here.
FBW7 act: human FBW7 E3 ligase activation, primary screen | AlphaScreen FBW7–phospho-cyclin E peptide binding, activator screen | AID 1259310 | normalized activity (activation), % at 26.1 µM | actives 0.13% (n = 650,000); in the data active = normalized activity above about 1.9%;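 note: purified mutant Fbw7 with reduced substrate affinity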
Target sequence (Q969H0 whole entry, looked up): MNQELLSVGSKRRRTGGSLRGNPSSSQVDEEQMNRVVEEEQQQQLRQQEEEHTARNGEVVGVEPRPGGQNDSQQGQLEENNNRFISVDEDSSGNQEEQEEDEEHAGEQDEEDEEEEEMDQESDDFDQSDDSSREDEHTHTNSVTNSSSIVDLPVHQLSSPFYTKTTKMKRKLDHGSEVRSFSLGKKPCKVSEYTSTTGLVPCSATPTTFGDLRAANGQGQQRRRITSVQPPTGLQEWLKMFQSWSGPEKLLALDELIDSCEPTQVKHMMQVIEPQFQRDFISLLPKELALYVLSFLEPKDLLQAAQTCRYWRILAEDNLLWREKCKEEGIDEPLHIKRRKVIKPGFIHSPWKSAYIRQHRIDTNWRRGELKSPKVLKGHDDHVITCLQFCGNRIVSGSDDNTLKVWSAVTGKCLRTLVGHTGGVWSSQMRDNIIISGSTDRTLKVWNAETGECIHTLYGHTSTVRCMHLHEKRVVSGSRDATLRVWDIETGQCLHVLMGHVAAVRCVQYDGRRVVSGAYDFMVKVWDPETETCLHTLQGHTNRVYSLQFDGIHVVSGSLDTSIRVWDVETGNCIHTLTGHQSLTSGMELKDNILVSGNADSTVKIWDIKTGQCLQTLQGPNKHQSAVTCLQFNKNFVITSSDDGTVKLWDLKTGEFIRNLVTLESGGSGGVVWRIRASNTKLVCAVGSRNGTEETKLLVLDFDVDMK
TEAD-YAP inh: TEAD-YAP interaction inhibition | inhibition, % at 9.12 µM | actives 1.4% (n = 640,000) | HEK-TIYL cells, TEAD-Gal4/YAP UAS-luciferase luminescence; in the data active = inhibition above about 32%;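 note: 0% = median of test compound wells and 100% = reference inhibitor wells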
MITF inh: human MITF inhibition, primary screen | O75030 | AlphaScreen MITF homodimerization, bead proximity signal | inhibition, % at 2.6 µM | actives 0.91% (n = 650,000) | AID 1259374; in the data active = inhibition above about 50%;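 note: 0% = vehicle wells with protein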
GPR151 activ: activates the human receptor GPR151. Q8TDV0. activation, % at 11.2 µM. actives 1% (n = 650,000). PathHunter beta-arrestin GPR151 cells, luminescence; in the data active = activation above about 4.9%;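 note: 0% = median of compound wells and 100% = cells with positive control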
MITF inh conf: human MITF inhibition, confirmation | inhibition, % at 2.6 µM | actives 16% (n = 4,700) | AlphaScreen MITF homodimerization, biotin/His-MITF beads | shares compounds with MITF inh;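 active = inhibition above a cutoff derived from the DMSO control wells, cut at about 28% in these data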;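 note: 0% = MITF dimer wells with DMSO only; inhibitors lower the bead chemiluminescence by keeping MITF from dimerizing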
AS interf DR: optically interferes with AlphaScreen signal in dose response. shares compounds with MITF inh. AID 1259373. AlphaScreen optical interference counterscreen, cell-free. actives 6% (n = 480). IC50, µM; call rule not given here
AS interf ctr: optically interferes with AlphaScreen signal; shares compounds with MITF inh; LysRS AlphaScreen counterscreen, signal interference, triplicate; inhibition, % at 2.6 µM; actives 7.6% (n = 4,700);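 active = inhibition above a cutoff derived from the DMSO control wells, cut at about 30% in these data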
* marks the source's active call; other numbers are inactive results; nt = not tested or not shown.

SMILES	FBW7 act	TEAD-YAP inh	MITF inh	GPR151 activ	MITF inh conf	AS interf ctr	others
Cc1ccc(-n2ncc3c(N4CCN(CCO)CC4)ncnc32)cc1	0.0	-25.3	-3.8	-1.6	nt	nt
CNCC(=O)Nc1c2c(nc3c1CCC3)CCCC2	0.0	0.2	61.4*	-0.3	-1.9	-1.2
COCCNCCCCOc1ccc(OCc2ccccc2)cc1	-0.2	-28.4	65.9*	-1.1	11.4	14.6
Cc1n[nH]c(C)c1N=Nc1cccc([N+](=O)[O-])c1	-0.2	-2.5	-9.5	1.5	nt	nt
O=C(CNCCN1CCCCC1)Nc1ccc(N2CCCC2)cc1	-0.2	-6.0	82.7*	-0.4	14.8	61.0*
Cc1ccc(-c2nc3cc(Cl)ccc3c(=O)o2)cc1C	0.1	-46.9	-8.4	-1.9	nt	nt
Cc1cc(NC(=O)CN(c2cccc(C)c2C)S(C)(=O)=O)ccc1Br	0.1	-1.6	-1.9	0.4	nt	nt
O=S(=O)(O)c1cc(S(=O)(=O)O)c2cc(O)c(S(=O)(=O)O)cc2c1	-0.7	7.1	60.4*	-1.1	67.1*	13.9	AS interf DR=>6.48
c1ccc2c(c1)oc1c(N3CCCCCC3)ncnc12	-0.1	-12.0	-14.7	0.2	nt	nt
Cc1cccc(NC(=O)c2ccc(N3C(=O)C4C5C=CC(C5)C4C3=O)cc2)c1 (stereo not given)	0.1	-15.9	75.6*	1.1	4.2	10.3
CN1CCC(NCc2ccccc2C(F)(F)F)CC1	0.2	3.8	-5.2	-0.2	nt	nt
CCOC(=O)c1c(NC(=O)CSc2nnc(CNC(=O)Cc3ccc(OC)cc3)n2-c2cccc(C)c2)sc2c1CCC2	-0.1	5.1	-1.4	1.5	nt	nt
CCOc1ccccc1OCCOCCN1CCN(Cc2ccccc2)CC1	0.3	5.0	84.7*	0.9	16.5	20.0
O=C(/C=C/c1ccco1)NC(=S)Nc1cc(C(=O)O)ccc1Cl	0.0	9.6	63.4*	-1.1	68.7*	6.8	AS interf DR=>6.48
CC(=O)Cn1nnc(-c2ccccc2)n1	-0.1	-10.1	1.6	-0.6	nt	nt
OCCCNc1cc(-c2cccc(C(F)(F)F)c2)nc(-c2cccnc2)n1	0.3	11.8	6.4	1.9	nt	nt
COc1cc(OC)cc(C(=O)N2CCN(C3CCN(Cc4ccccc4)CC3)CC2)c1	-0.3	0.4	58.5*	-2.8	1.1	-3.3
CCCOc1ccccc1/C=C1\SC(N)=NC1=O	0.0	7.3	3.6	0.3	nt	nt
COCCCNC(=S)NNC(=O)C(C)Oc1ccc2c(c1)OCO2 (stereo not given)	0.0	5.4	-3.9	2.5	nt	nt
COc1ccccc1NS(=O)(=O)c1ccc(Br)c(C(=O)Nc2ccccc2)c1	0.1	5.0	11.1	2.5	nt	nt
COc1ccc(CN2CCN(C(=O)CCC3CCCC3)CC2)c(OC)c1	0.0	2.4	47.6	-0.1	nt	nt
CC1(C)S[C@@H]2[C@H](NC(=O)[C@H](C(=O)O)c3cccs3)C(=O)N2[C@H]1C(=O)O	0.1	-2.9	-16.9	0.9	nt	nt
Cc1cccc(CNC(=O)C2CC23CCN(C(=O)c2c(-c4ccccc4)noc2C)CC3)n1 (stereo not given)	0.2	3.9	79.8*	0.9	-1.4	-0.7
CCOc1ccccc1N1CCN(Cc2ccoc2)CC1	0.2	2.2	52.5*	0.2	4.1	-1.9
NCCNCCCCOc1ccc(Cl)cc1Br	0.1	14.4	2.1	-0.2	nt	nt
SMILES	FBW7 act	TEAD-YAP inh	MITF inh	GPR151 activ	MITF inh conf	AS interf ctr	others
Cc1c(NC(=O)Nc2ccc(C#N)cc2)n(C)c(=O)n1-c1ccccc1	0.0	13.6	5.9	0.0	nt	nt
COc1cccc(CN2CCN(C(=O)c3cccc4ccccc34)CC2)c1OC	0.3	-3.5	53.7*	-2.0	9.6	-11.6
COc1ccc(OC)c(Cc2nnc(CCC(=O)NCCc3nc(C)c(C)s3)o2)c1	0.3	-9.4	11.1	-0.6	nt	nt
CCOC(=O)CC(=O)CSc1nn2c(=O)c(C)nnc2s1	-0.2	-0.2	53.2*	0.6	17.7	36.7*
COc1ccc(/C=C2\SC(=S)N(CCC(=O)N3CCOCC3)C2=O)cc1	0.1	2.9	8.5	1.5	nt	nt
O=C(c1cccs1)N1CCN(c2ccc([N+](=O)[O-])cc2F)CC1	0.1	-1.0	62.2*	-0.9	3.1	-0.9
Fc1cccc(CN2CCN(Cc3ccc4ccccc4c3)CC2)c1	0.0	1.5	72.3*	0.0	10.5	20.8
Cc1cc(NC(=O)CN2CCC(Cn3c(C)nc4ccccc43)CC2)no1	0.1	39.4*	78.7*	-1.5	11.1	13.8
CC(C)c1cccc(OCCOCCNCCN)c1	-0.2	3.1	50.6*	0.2	-21.4	-0.5
CCOC(=O)c1c(NC(=O)CCCOc2ccc(C)cc2)sc2c1CCCC2	0.0	4.1	15.8	-0.7	nt	nt
O=C(Nc1ccc(N2CCCCC2)c(C(=O)O)c1)c1ccco1	-0.1	-6.1	3.8	-0.5	nt	nt
C/C(N)=C(/C#N)C(=O)COC(=O)c1ccc(Cl)c(S(=O)(=O)NCc2ccccc2)c1	0.8	-0.8	-5.2	0.6	nt	nt
Brc1ccc(-c2cn3c4ccccc4nc3n2CCNC2CCCCC2)cc1	0.8	-1.6	-13.3	-0.4	nt	nt
NC(=O)COC(=O)/C(=C/c1ccco1)n1nnnc1-c1ccccc1	-0.1	1.1	13.2	1.0	nt	nt
CC(C)(C)C(=O)NCCNc1ccc(Cl)cc1[N+](=O)[O-]	0.0	-1.3	86.9*	3.5	-3.8	-2.7
COc1ccc(OCCn2cc(/C=C3/C(=N)N4N=C(COc5ccccc5)SC4=NC3=O)c3ccccc32)cc1	0.1	5.2	0.8	0.7	nt	nt
CCN(CC)C(=O)C1CCCN(Cc2cccc(F)c2)C1 (stereo not given)	0.4	1.9	57.6*	-1.4	-0.8	0.0
CCc1nc2sc(C(c3ccc(C(C)C)cc3)N3CCCC3)c(O)n2n1 (stereo not given)	0.0	0.9	57.3*	0.9	0.2	-2.6
COc1cc(OC)cc(C(=O)N2CCN(Cc3cccnc3)CC2)c1	0.5	23.5	65.8*	-1.6	7.7	17.6
CC1=C(C(=O)OCCc2ccccc2)C(c2coc3ccc(Cl)cc3c2=O)C2=C(CC(C)(C)CC2=O)N1 (stereo not given)	-0.1	-1.7	-4.5	-0.3	nt	nt
COc1ccc(S(=O)(=O)N2CCN(C/C=C/c3ccccc3)CC2)cc1[N+](=O)[O-]	-0.2	4.9	11.2	-0.7	nt	nt
O=C(CN1CCOc2ccccc21)N1CCN(c2ccccn2)CC1	0.7	11.5	6.1	0.2	nt	nt
O=S(=O)(c1ccccc1C(F)(F)F)N1CCC(c2nc3ccccc3[nH]2)CC1	-1.5	-8.7	72.8*	1.0	78.4*	16.2	AS interf DR=>6.48
Cc1cccc(-n2nc([N+](=O)[O-])c(=Nc3ccc(F)cc3)n2O)c1	-0.2	-14.9	72.2*	-0.6	8.8	6.2

Source: PubChem (The Scripps Research Institute Molecular Screening Center)
